# From PubChem BioAssay
# CYP2C9 activ: human CYP2C9 activators, primary screen, biochemical, luminescence; 96,000 compounds, 1.4% hits; Cytochrome P450 2C9 (Homo sapiens), P11712; recombinant CYP2C9, luciferin-H conversion; hits give high values; factor 1 = untreated enzyme, 0 = blocked; AID 1024, 2008; activation factor at 5 µM;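 active = activation factor of 2 or more for CYP2C9 at a 5 µM dose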;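 note: 0 = sulfaphenazole-blocked wells and 1 = vehicle-only wells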
# Target sequence (P11712 whole entry, looked up): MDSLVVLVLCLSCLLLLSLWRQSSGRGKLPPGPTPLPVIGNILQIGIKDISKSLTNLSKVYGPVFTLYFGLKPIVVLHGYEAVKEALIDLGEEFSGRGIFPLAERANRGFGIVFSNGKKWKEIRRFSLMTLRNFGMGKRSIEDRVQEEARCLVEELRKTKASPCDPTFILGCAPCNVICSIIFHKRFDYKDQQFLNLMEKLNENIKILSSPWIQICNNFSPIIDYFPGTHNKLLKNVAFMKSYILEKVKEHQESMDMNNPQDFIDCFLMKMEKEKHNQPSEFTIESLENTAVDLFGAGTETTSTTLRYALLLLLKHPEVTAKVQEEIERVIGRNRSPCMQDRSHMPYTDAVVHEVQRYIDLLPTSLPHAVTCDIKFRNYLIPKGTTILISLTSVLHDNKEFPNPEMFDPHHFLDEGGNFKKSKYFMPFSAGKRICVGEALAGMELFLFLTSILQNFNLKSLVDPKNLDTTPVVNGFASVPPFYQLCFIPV
# CYP2C9 inhib: blockers of cytochrome P450 2C9 activity – biochemical, luminescence, ADME assay, primary screen; P11712; CYP2C9 Supersomes, luciferin-H conversion; inhibition, % at 5 µM; 96,000 compounds, 20% hits;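 active = blocking of liver enzyme CYP2C9 beyond about 50% at 5 µM, limit read from the data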
# sEH act: soluble epoxide hydrolase activators, primary screen, biochemical, human sEH. Bifunctional epoxide hydrolase 2 (Homo sapiens), P34913. activation, % at 2 µM. AID 717, 2007. purified human sEH enzymatic activity, activator screen. 91,000 compounds, 0.04% hits; in the data active = activation above about 37%
# CYP2C19 inhib: blockers of cytochrome P450 2C19 activity – biochemical, luminescence, ADME assay, primary screen; 96,000 compounds, 21% hits; CYP2C19 Supersomes, luciferin-H EGE luminescence, 30 min; P33261; inhibition, % at 5 µM;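 active = CYP2C19 inhibition above a set limit at 5 µM in the primary screen, cut at about 50% in these data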;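 note: plate controls were negative control wells for no effect and 2.5 mM tranylcypromine positive control for full effect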
# CYP2C19 activ: human CYP2C19 activators, primary screen, biochemical, luminescence | 96,000 tested, under 10 active | Cytochrome P450 2C19 (Homo sapiens), P33261 | AID 1025, 2008 | recombinant CYP2C19, luciferin-H EGE luminescence; hits give high values; 0 = fully inhibited enzyme, 1 = untreated enzyme | activation factor at 5 µM;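 active = activation factor of at least 2 at 5 µM in the primary screen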;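 note: 0 = wells with 2.5 mM tranylcypromine and 1 = vehicle-only wells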
# sEH inh: soluble epoxide hydrolase inhibitors, primary screen, biochemical, human sEH. 91,000 compounds, 0.34% hits. inhibition, % at 2 µM. Bifunctional epoxide hydrolase 2 (Homo sapiens), P34913. recombinant human sEH enzymatic activity assay. AID 707, 2007; in the data active = inhibition above about 80%
# An asterisk follows results filed as active; · = no result shown. A selection: hits, their analogues and other compounds. The true share with any hit is near 27%.
SMILES,CYP2C9 activ,CYP2C9 inhib,sEH act,CYP2C19 inhib,CYP2C19 activ,sEH inh
c1ccc(OCc2nn3c(-c4ccncc4)nnc3s2)cc1,0.2,80*,·,99*,0,·
CNC(=O)c1cc2cc(OC)ccc2n1CCN(C)C,1,-4,-1,63*,0.4,4
N#CC1=C(N)N2C(=C(C#N)C1c1ccccc1)Sc1ccccc12 (configuration not stated),1.1,-6,·,3,1,·
Cc1ccccc1C(=O)c1ccc2c(c1)n(C)c(=O)n2C,0.3,74*,·,76*,0.2,·
O=C1CC(N2CCN(c3ccccc3F)CC2)C(=O)N1c1ccc(F)cc1 (configuration not stated),·,·,3,·,·,1
COC(=O)c1ccc2c(=O)n(CCCCCC(=O)NCc3ccccn3)c(=O)[nH]c2c1,0.7,28,1,1,1,-1
CS(=O)(=O)N1CCN(c2ccccc2NC(=O)Cc2ccc(Cl)cc2)CC1,0.7,32,-11,14,0.9,8
CCN(CC)S(=O)(=O)c1cc([N+](=O)[O-])ccc1NNC(=O)Nc1ccc(F)cc1,0.9,13,-26,6,0.9,27
O=C1CN(C(=O)CSc2nnc(-c3ccccc3)n2Cc2ccc3c(c2)OCO3)c2ccccc2N1,0.6,37,2,63*,0.4,-2
COCCNC(=O)C(C)Oc1ccc(Cl)cc1Cl (configuration not stated),0.5,46,-8,94*,0.1,12
CCOC(=O)C(CC)Sc1nc(-c2ccc(OC)cc2)nc2c1c(=O)n(C)c(=O)n2C (configuration not stated),·,·,-2,·,·,2
O=[N+]([O-])c1ccc(Sc2nccn2Cc2ccccc2)c([N+](=O)[O-])c1,0.6,35,-17,51*,0.5,15
CN(C)c1ccc(N/C=C/C(=O)c2ccccc2)cc1,0.3,73*,-5,99*,0,4
CSc1ccc(CNc2cccc3ccccc23)cc1,0.9,13,-9,98*,0,10
Cc1ccc(NC(=O)CSc2ncn(-c3ccccc3)n2)cc1C,·,·,-11,·,·,14
Cc1cccc(OCCn2c(NC(=O)c3ccco3)nc3ccccc32)c1,1,5,4,9,0.9,-2
COc1ccc(NC(=O)c2c(C(F)(F)F)nn(C)c2SCc2ccccc2Cl)cc1,0.1,87*,·,24,0.8,·
O=C(CSc1nnc(-c2cccnc2)n1-c1ccccc1)Nc1ccccn1,1.1,-8,0,8,0.9,2
COc1cccc(/C=C/C(=O)c2ccc[nH]2)c1,0.8,17,3,70*,0.3,-6
Cc1onc(-c2ccccc2Cl)c1C(=O)OCC(=O)Nc1ccc2c(c1)OCO2,0.1,88*,·,99*,0,·
CC(C)CC(=O)Nc1ccc(C(=O)Cn2nc(C(=O)O)c3ccccc3c2=O)cc1,0.5,48,-12,16,0.8,13
CN(C)c1ccc(/C=C/c2ccncc2)cc1,0.2,78*,-5,98*,0,4
O=C1CC(N(O)c2ccccc2)C(=O)N1Cc1ccccc1 (configuration not stated),1,1,·,78*,0.2,·
Cc1nc(CN2CCN(C(=O)c3ccc(C(C)(C)C)cc3)CC2)cs1,0.5,50,·,39,0.6,·
COc1ccc(-c2noc(C3CCCN(C(=O)c4cccs4)C3)n2)cc1 (configuration not stated),0.1,89*,10,85*,0.1,-7
SMILES,CYP2C9 activ,CYP2C9 inhib,sEH act,CYP2C19 inhib,CYP2C19 activ,sEH inh
Clc1ccc(-c2nnc(SCc3nc4ccccc4[nH]3)o2)c(Cl)c1,·,·,-5,·,·,7
O=C(NCc1cccnc1)/C(=C/c1ccc(-c2cccc(C(F)(F)F)c2)o1)NC(=O)c1ccccc1,0.8,24,0,31,0.7,0
O=C(Nc1ccc(S(=O)(=O)Nc2nccs2)cc1)C1CCCCC1,1,1,·,-16,1.2,·
COC(=O)C1C(O)=C(C=NCc2ccccc2)C(=O)CC1(C)C (configuration not stated),0.9,12,7,16,0.8,-5
C=CCOC(=O)C1=C(C)NC(=O)NC1/C=C/c1ccccc1 (configuration not stated),0.7,28,1,14,0.9,3
CC1Cc2ccccc2N1C(=O)CSc1nnnn1Cc1ccccc1 (configuration not stated),0.2,84*,·,90*,0.1,·
Cc1ccc(NC2=NCC(=O)N2c2ccc3c(c2)OCCO3)c(C)c1,·,·,16,·,·,-18
COC(=O)C(Cc1cnc(Cl)s1)(C(=O)OC)c1ccccc1[N+](=O)[O-],0.3,65*,6,94*,0.1,-8
CCN(CC)c1ccc(NC(=O)CSc2nc3ccccc3c(=O)[nH]2)cc1,0.6,38,-11,19,0.8,11
COC(=O)c1ccc(Cn2nc(C(F)(F)F)cc2C)cc1,0.7,27,-5,69*,0.3,8
Cc1cc(C)nc(Nc2ccc(C(=O)O)cc2)n1,1,2,-4,0,1,2
CCCCC(=O)Nc1nn(CC(C)C)c2nc3ccccc3cc12,0.7,29,5,30,0.7,-8
O=C(OCc1c(Cl)cccc1Cl)c1cnccn1,1.1,-10,-5,-9,1.1,3
CCOC(=O)c1ccccc1NC(=O)CSc1nnc(Cc2cccn2C)n1-c1ccc(F)cc1,0.4,57*,·,24,0.8,·
Cc1ccccc1Nc1nnc(SCC(=O)NC(=O)NCc2ccco2)s1,0.5,45,·,40,0.6,·
Cc1sc2ncn(CCC(=O)O)c(=O)c2c1C,3.2*,-215,3,24,0.8,-5
Cc1ccc(CC(=O)NCCCc2ccccc2)cc1,0.1,85*,-31,79*,0.2,30
CC[C@@H](C)[C@H](NC(=O)C1CCN(C(=O)[C@@H](NS(=O)(=O)c2ccc(C)cc2)C(C)C)CC1)C(=O)O,1,-1,-8,16,0.8,6
COc1ccc(CCNc2nc(N3CCOCC3)nc(N3CCOCC3)n2)cc1OC,0.9,5,12,17,0.8,-6
